Screening results: PubChem BioAssay, several laboratories
GDH-TPI counter-1: counter-screen for M. tuberculosis FBA inhibitors: GDH-TPI coupled enzymes; inhibition, % at 4.8 µM; AID 588335; GDH-TPI coupled enzyme counterscreen, NADH absorbance; 360,000 compounds, 1.2% hits; in the data active = inhibition above about 30%
BJeLR lethal: kills HRASV12-expressing BJeLR cells. BJeLR (HRASV12) viability, CellTiter-Glo ATP luminescence, 48 h. inhibition, % (concentration not given with the values). 300,000 compounds, 0.17% hits. AID 1554; in the data active = inhibition above about 50%
PrPC TRFRET: cell surface PrPC inhibition, primary TR-FRET screen; inhibition, % at 13.8 µM; TR-FRET read-out; 370,000 compounds, 0.43% hits; in the data active = inhibition above about 24%
RecA splice inh: Mtb RecA intein splicing inhibition | cell-free RecA intein splicing, fluorescence | inhibition, % (no concentration beside the values) | 290,000 compounds, 0.75% hits | AID 2221; in the data active = inhibition above about 30%
Target sequence (P9WHJ3 whole entry, looked up, canonical isoform): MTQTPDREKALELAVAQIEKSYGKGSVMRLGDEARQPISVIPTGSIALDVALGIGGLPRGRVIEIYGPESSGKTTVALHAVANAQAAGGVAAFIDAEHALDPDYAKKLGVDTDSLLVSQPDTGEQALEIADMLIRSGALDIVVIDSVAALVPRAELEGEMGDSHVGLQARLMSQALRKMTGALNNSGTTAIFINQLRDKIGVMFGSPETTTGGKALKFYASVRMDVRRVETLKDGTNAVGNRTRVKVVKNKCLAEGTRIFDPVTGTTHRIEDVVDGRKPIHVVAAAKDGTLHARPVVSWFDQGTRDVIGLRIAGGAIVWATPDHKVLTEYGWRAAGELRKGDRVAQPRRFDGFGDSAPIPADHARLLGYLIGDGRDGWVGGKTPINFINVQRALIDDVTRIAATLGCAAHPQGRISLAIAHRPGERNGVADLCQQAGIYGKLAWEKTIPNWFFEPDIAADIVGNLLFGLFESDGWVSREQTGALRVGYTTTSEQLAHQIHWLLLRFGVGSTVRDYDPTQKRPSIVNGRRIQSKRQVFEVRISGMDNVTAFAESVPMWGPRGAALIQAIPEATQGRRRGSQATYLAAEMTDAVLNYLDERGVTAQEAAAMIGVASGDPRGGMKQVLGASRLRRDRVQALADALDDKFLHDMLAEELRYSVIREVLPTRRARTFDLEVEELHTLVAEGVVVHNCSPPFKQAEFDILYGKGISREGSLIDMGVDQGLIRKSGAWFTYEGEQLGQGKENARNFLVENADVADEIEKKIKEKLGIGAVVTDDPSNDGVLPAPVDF
FBA Mtb inh: inhibitors of M. tuberculosis fructose-bisphosphate aldolase. inhibition, % at 1 µM. 360,000 compounds, 2.3% hits. purified M. tuberculosis FBA, fluorescence read-out. P9WQA3. AID 588726
Mtb FBA inh conf: confirmation of M. tuberculosis fructose-bisphosphate aldolase inhibitors; AID 651616; inhibition, % at 1 µM; shares compounds with FBA Mtb inh; purified M. tuberculosis FBA, fluorescence read-out; 5,600 compounds, 78% hits
GDH-TPI counter-2: counter-screen for M. tuberculosis FBA inhibitors: GDH-TPI coupled enzyme inhibition; shares compounds with FBA Mtb inh; GDH-TPI coupled enzyme counterscreen, fluorescence; inhibition, % at 1 µM; 5,600 compounds, 81% hits; AID 652141; in the data active = inhibition above about 10%
Each line names hits and unclear results; the compound was inactive in the other large screens (follow-up assays come after a bar, where shown). Most compounds without a hit are left out; they make up all but 4.2% or so of the library. Rule as the data show it, unless noted: active = inhibition above about 27%; inactive = the rest.

COC(=O)C1CN(Cc2ccc(Cl)cc2)CCS(=O)(=O)N1Cc1cn(Cc2ccc(Cl)cc2)nn1 (stereo unspecified)	none (no result: GDH-TPI counter-1, BJeLR lethal, RecA splice inh, FBA Mtb inh)
COCCNC(=O)c1c(N)n(Cc2ccco2)c2nc3ccccc3nc12	FBA Mtb inh 83.1 | Mtb FBA inh conf 76.1 | GDH-TPI counter-2 67.0
Cc1nn(CCc2nn[nH]n2)c2nc(-c3ccccc3)cc(C(F)(F)F)c12	FBA Mtb inh 39.8 | Mtb FBA inh conf active | GDH-TPI counter-2 163.9
N#Cc1nc(COc2ccccc2)oc1N1CCOCC1	none
COc1ccc([C@H]2OC(=O)C[C@@H]2C(=O)N2CCCCC2)cc1OC	none (no result: GDH-TPI counter-1, BJeLR lethal, RecA splice inh, FBA Mtb inh)
CCc1cc(=O)oc2cc(C)cc(OCC(=O)NCC(O)c3ccccc3)c12 (stereo unspecified)	FBA Mtb inh 56 | Mtb FBA inh conf 198 | GDH-TPI counter-2 168
CCCc1cc(-n2ccnc2C)n2c(nc3ccccc32)c1C#N	none (no result: RecA splice inh)
COc1ccc2cc3cc(C(=O)NC4CC4)sc3nc2c1	FBA Mtb inh 101.8 | Mtb FBA inh conf 129.5 | GDH-TPI counter-2 117.1
c1ccc2c(N3CCOCC3)nc(N3CCOCC3)nc2c1	FBA Mtb inh 110 | Mtb FBA inh conf active | GDH-TPI counter-2 163
c1coc(C2Nc3ccccc3-c3nc4ccccc4n32)c1 (stereo unspecified)	FBA Mtb inh 101 | Mtb FBA inh conf 153 | GDH-TPI counter-2 120
COc1ccc(C2=Nn3c(nnc3-c3ccccc3OC)SC2)cc1OC	none
COc1cc(C(=O)NC2CCCCN(Cc3ccc(Cl)cc3)C2=O)cc(OC)c1OC (stereo unspecified)	none (no result: GDH-TPI counter-1, BJeLR lethal, RecA splice inh, FBA Mtb inh)
C=CCn1c(-c2cc3cccc(OC)c3o2)n[nH]c1=S	FBA Mtb inh 44 | Mtb FBA inh conf 102 | GDH-TPI counter-2 72
COc1cc(C(=O)N/N=C/c2coc3ccc(Cl)cc3c2=O)ccc1O	none
CCOC(=O)[C@@]12CCC3=C1N(CCC3)C(=O)[C@H](CC(=O)NCc1cccc3ccccc13)C2	none (no result: GDH-TPI counter-1, BJeLR lethal, RecA splice inh, FBA Mtb inh)
Cc1c(O)ccc2c(=O)c(Oc3ccccc3)coc12	none
CCOc1ccc(Nc2oc(-c3ccc(Cl)cc3)nc2C#N)cc1	none
OCCCNc1ncnc2oc(-c3ccccc3)c(-c3ccccc3)c12	FBA Mtb inh 89 | Mtb FBA inh conf 98 | GDH-TPI counter-2 79
CC(C)CCNC(=O)c1cc(-c2cccs2)nc2ccccc12	FBA Mtb inh 64.7 | Mtb FBA inh conf inactive | GDH-TPI counter-2 inactive
CN1NC(=O)c2ccccc2NC1=S	none (no result: GDH-TPI counter-1, BJeLR lethal, RecA splice inh, FBA Mtb inh)
OC[C@@H]1[C@@H](c2ccccc2)C(c2ccccc2)=NN1c1ccccc1	FBA Mtb inh 49 (no result: BJeLR lethal, RecA splice inh) | Mtb FBA inh conf 120 | GDH-TPI counter-2 91
C=CCOc1c(CNc2cccc(C(=O)O)c2)cccc1OC	FBA Mtb inh 29 | Mtb FBA inh conf 39 | GDH-TPI counter-2 53
O=C1c2cnc3ncnn3c2CC2c3ccccc3CCN12 (stereo unspecified)	FBA Mtb inh 58 | Mtb FBA inh conf inactive | GDH-TPI counter-2 18
COc1ccc2c(c1)C(NC(=O)C(F)(F)F)CC21CCCCC1 (stereo unspecified)	none (no result: GDH-TPI counter-1, BJeLR lethal, RecA splice inh, FBA Mtb inh)
Nc1c(C(=O)NCCN2CCOCC2)c2nc3ccccc3nc2n1Cc1ccco1	FBA Mtb inh 85.5 | Mtb FBA inh conf 98.4 | GDH-TPI counter-2 95.5
COc1cccc2[nH]c(C(=O)NCCCN3CCCC3=O)cc12	FBA Mtb inh 59 | Mtb FBA inh conf 143 | GDH-TPI counter-2 115
Cc1nc(N)sc1C(=O)N/N=C/c1ccc([N+](=O)[O-])cc1	none
COc1cccc(N2CCN(CC(=O)NCc3ccc(Cl)cc3)CC2)c1	none (no result: GDH-TPI counter-1, BJeLR lethal, RecA splice inh, FBA Mtb inh)
Cc1ccc(OCc2nnc(SCC(=O)Nc3ccc4c(c3)OCO4)n2Cc2ccco2)cc1	none (no result: GDH-TPI counter-1, BJeLR lethal, RecA splice inh, FBA Mtb inh)
Cn1c(=O)c2[nH]c(SCC(=O)NCCc3ccc(F)cc3)nc2n(C)c1=O	none (no result: GDH-TPI counter-1, BJeLR lethal, RecA splice inh, FBA Mtb inh)
CCOC(=O)c1cnc2sc3c(n2c1=O)CCCC3	FBA Mtb inh 107.5 (no result: BJeLR lethal, RecA splice inh) | Mtb FBA inh conf 53.2 | GDH-TPI counter-2 45.0
COc1ccc2nc(-c3ccc(F)cc3)sc2c1	FBA Mtb inh 98 | Mtb FBA inh conf active | GDH-TPI counter-2 active
O=C(CCC(=O)N1CCN(C2c3ccccc3-c3ccccc32)CC1)Nc1nnc(C(F)(F)F)s1	none (no result: GDH-TPI counter-1, BJeLR lethal, RecA splice inh, FBA Mtb inh)
CC(Oc1ccc2c(-c3ccccc3)cc(=O)oc2c1)C(=O)NCCCN1CCOCC1 (stereo unspecified)	none
COC(CNC(=O)c1cnn2c(C)c(Cc3ccccc3)c(C)nc12)OC	FBA Mtb inh 78 | Mtb FBA inh conf inactive | GDH-TPI counter-2 inactive
C[C@H]1C(c2ccccc2F)O[C@]2(C[C@H](O)c3ccccc3O2)C[C@@H]1O (stereo partly specified)	none (no result: GDH-TPI counter-1, BJeLR lethal, RecA splice inh, FBA Mtb inh)
CCN(CC)CCCN(Cc1cc2cc3c(cc2[nH]c1=O)OCO3)C(=S)NCCOC	GDH-TPI counter-1 34.1, FBA Mtb inh 52.4 | Mtb FBA inh conf inactive | GDH-TPI counter-2 inactive
CCOC(=O)C1=C(C)NC2=C(C(=O)CCC2)C1c1cccs1 (stereo unspecified)	none
COC(=O)c1cc2c(c3c4cc(OC)ccc4n(C(=O)c4ccccc4)c13)C(=O)N(C1CCCCC1)C2	none (no result: GDH-TPI counter-1, BJeLR lethal, RecA splice inh, FBA Mtb inh)
Cc1nc2c(C(=O)N3CCOCC3)cnn2c(C)c1Cc1cccc(Cl)c1	none (no result: GDH-TPI counter-1, FBA Mtb inh)
COC(=O)[C@]12C[C@H](CC(=O)N3CCN(C(=O)C4CC4)CC3)C(=O)N(CCc3ccc(OC)c(OC)c3)C1=C[C@H](COCc1ccccc1)O[C@@H]2C	none (no result: GDH-TPI counter-1, BJeLR lethal, RecA splice inh, FBA Mtb inh)
COc1ccc(CNc2oc(-c3ccccc3)nc2C#N)cc1	FBA Mtb inh 92 | Mtb FBA inh conf 95 | GDH-TPI counter-2 73
N#Cc1cnn2c(C(F)(F)F)cc(-c3ccccc3)nc12	none
COc1ccc(-c2oc3ncnc(NCCCN4CCOCC4)c3c2-c2ccc(OC)cc2)cc1	FBA Mtb inh 108 | Mtb FBA inh conf active | GDH-TPI counter-2 active
CCOCCCNC(=O)c1oc2ccc3c(c2c1C)C(O)CC(C)(C)O3 (stereo unspecified)	FBA Mtb inh 33 | Mtb FBA inh conf 35 | GDH-TPI counter-2 25
Cc1nc2ccccc2c(=O)n1Cc1ccco1	none
Nc1ccc(O)c(C(=O)O)c1	none (no result: GDH-TPI counter-1, PrPC TRFRET, FBA Mtb inh)
Nc1ccc2c(c1)C(=O)N(CCCCCC(=O)O)C2	FBA Mtb inh 38 | Mtb FBA inh conf 121 | GDH-TPI counter-2 110
COc1cc(-c2nc3ccccn3c2NCc2ccccc2)ccc1SC1CCCCC1	FBA Mtb inh 45 (no result: PrPC TRFRET) | Mtb FBA inh conf 84 | GDH-TPI counter-2 52
CC1=C2NC(N)=[N+](Cc3ccc4c(c3)OCO4)CC2NOC1 (stereo unspecified)	none (no result: GDH-TPI counter-1, BJeLR lethal, RecA splice inh, FBA Mtb inh)
COCc1cc(C)nc(NCCc2ccccc2)c1C#N	FBA Mtb inh 72.0 | Mtb FBA inh conf active | GDH-TPI counter-2 181.9
